Consider ten compounds from PubChem BioAssay (NCI).

Among the test systems are NCI-H23 lung; NCI-H226 lung; NCI-H322M lung; HOP-62 NSCLC; HOP-92 NSCLC; NCI-H522 lung; A549/ATCC NSCLC; 786-0 renal; COLO 205 colon; DU-145 prostate; K-562 leukemia; MALME-3M melanoma; MDA-MB-231 breast; RXF 393 renal; SF-268 CNS; SF-295 CNS; SF-539 CNS; UACC-257 melanoma; NCI-H460 lung; M14 melanoma.
Holding throughout (experiment): NCI-60 one-dose screen, 48 h (100 = growth as untreated, 0 = no growth, -100 = all killed)
Common to all, as to conditions: 10 µM

Structures are written as SMILES. The panel holds about 83,000 compounds, 20% with a hit somewhere; the sample as a whole holds those more often.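 96-well plates, one dose, 48 hours. Percent growth reported; active if below 10.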 Unmarked numbers belong to inactive results. Activity calls are given as the source filed them.

As for `Cc1cc(C)c2nc(C)c(C)[n+]([O-])c2c1`, the growth with NCI-H23 lung was 97.1%; in the test with NCI-H226 lung it was 103%; in the test with NCI-H322M lung it was 94.7%; in the test with HOP-62 NSCLC, 73.4%; in the test with HOP-92 NSCLC, 93.4%; in the test with NCI-H522 lung, 85.2%. Besides, the growth in the test with A549/ATCC NSCLC is 68.6%; with 786-0 renal it was 103%; in the test with COLO 205 colon, 111%; in the test on DU-145 prostate, 110%; in the test on K-562 leukemia it was 89.2%; with MALME-3M melanoma it was 95.6%. For the same compound, the growth is 118% with MDA-MB-231 breast; 114% in the test with RXF 393 renal; 106% with SF-268 CNS; 101% with SF-295 CNS; 97.2% with SF-539 CNS; 84.8% in the test with UACC-257 melanoma.

As to `CCCOCC(O)CNCCN` (stereo not drawn), the growth is 109% with NCI-H23 lung; 121% with NCI-H226 lung; 105% with NCI-H322M lung; 92.6% in the test with HOP-62 NSCLC; 104% in the test with NCI-H460 lung; 56.9% in the test on HOP-92 NSCLC. Also, the growth in the test on NCI-H522 lung is 102%; in the test with 786-0 renal, 105%; in the test with COLO 205 colon, 110%; with DU-145 prostate, 127%; in the test with K-562 leukemia, 99.3%; in the test on MALME-3M melanoma, 106%. The growth with MDA-MB-231 breast was 97.5%; in the test with RXF 393 renal it was 110%; in the test on SF-268 CNS, 113%; with SF-295 CNS, 94.2%; in the test with SF-539 CNS, 93.2%; with UACC-257 melanoma it was 95.9%. For the same compound, the growth in the test on M14 melanoma was 109%.

Take `CCN(CCCNC(=O)Cc1cc(=O)oc2cc(N(C)C)ccc12)CCNc1ccnc2cc(Cl)ccc12`: the growth in the test with NCI-H23 lung was 94.9%; in the test on NCI-H226 lung, 93.1%; with NCI-H322M lung, 91%; in the test with HOP-62 NSCLC, 85.6%; in the test with NCI-H460 lung it was 92.3%; in the test with HOP-92 NSCLC, 59.5%. In addition, the growth in the test on NCI-H522 lung was 56.8%; in the test on 786-0 renal it was 86.3%; in the test on COLO 205 colon it was 68.1%; with DU-145 prostate it was 109%; with K-562 leukemia, 0.722% (active); in the test on MALME-3M melanoma it was 88.2%. Besides, the growth is 78.7% in the test with MDA-MB-231 breast; 74.6% in the test with RXF 393 renal; 92.1% in the test on SF-268 CNS; 80.5% in the test with SF-295 CNS; 25.2% in the test with SF-539 CNS; 41.9% in the test on UACC-257 melanoma. In the test on M14 melanoma, the growth was 11.5%.

With `COc1ccc(C2=Cc3ccc(OC(C)=O)cc3OC2)cc1`, the growth with NCI-H23 lung is 95.9%; in the test on NCI-H226 lung, 91.1%; with NCI-H322M lung, 92.3%; in the test on HOP-62 NSCLC, 109%; in the test with NCI-H460 lung it was 103%; in the test with HOP-92 NSCLC it was 91.8%. Also, the growth with NCI-H522 lung is 75.4%; in the test with 786-0 renal it was 100%; in the test on COLO 205 colon, 110%; in the test on DU-145 prostate, 90.2%; in the test with K-562 leukemia it was 72.3%; with MDA-MB-231 breast, 52.5%. Besides, the growth with RXF 393 renal was 94.7%; with SF-268 CNS, 87.9%; in the test on SF-295 CNS it was 104%; in the test with SF-539 CNS it was 85.7%; in the test with UACC-257 melanoma, 99.7%; in the test on M14 melanoma it was 122%.

In the case of `O=C(Nc1cccc(Cl)c1)Nc1cc2ncncc2cc1OCc1cccc(F)c1`, the growth with NCI-H23 lung was 20.6%; in the test on NCI-H226 lung, 37.1%; in the test on NCI-H322M lung it was 15.5%; in the test with HOP-62 NSCLC, -4.3% (active); with NCI-H460 lung it was 4.36% (active); in the test with HOP-92 NSCLC it was -4.78% (active). The growth in the test with NCI-H522 lung was -8.47% (active); in the test on 786-0 renal, 39%; with COLO 205 colon, -69.6% (active); in the test with DU-145 prostate it was 18.9%; in the test with K-562 leukemia, 8.22% (active); with MALME-3M melanoma, 10.8%. The growth was 27.2% in the test with MDA-MB-231 breast; 31.5% in the test with RXF 393 renal; 26.6% in the test with SF-268 CNS; 7.22% (active) with SF-295 CNS; 36% with SF-539 CNS; -34.2% (active) in the test on UACC-257 melanoma. In the test with M14 melanoma, the growth is -18.2% (active).

On to `COc1cccc2c1C(=O)c1c(O)c3c(c(O)c1C2=O)C[C@@](O)(C(=O)COC(=O)c1ccccc1)C[C@@H]3OC1CC(N)C(O)C(C)O1` (stereo partly drawn), for which the growth in the test on NCI-H23 lung was -65.6% (active); in the test with NCI-H226 lung, -71.9% (active); in the test with NCI-H322M lung, -95.7% (active); in the test with HOP-62 NSCLC, -96.8% (active); with NCI-H460 lung, -80.9% (active); in the test with HOP-92 NSCLC, -77.9% (active). The growth was -85.8% (active) with NCI-H522 lung; -83.9% (active) with 786-0 renal; -90.9% (active) in the test on COLO 205 colon; -87.6% (active) with DU-145 prostate; -73.7% (active) in the test on K-562 leukemia; -88.4% (active) in the test with MALME-3M melanoma. Further, the growth with MDA-MB-231 breast was -82% (active); in the test on RXF 393 renal, -80.3% (active); in the test with SF-268 CNS it was -65.6% (active); in the test with SF-295 CNS, -91.2% (active); in the test with SF-539 CNS it was -94.7% (active); with UACC-257 melanoma it was -91.3% (active). In addition, the growth in the test on M14 melanoma is -69.9% (active).

On to `COc1cc(-c2nc3ccccc3[nH]2)ccc1OCc1nnc(-c2ccc(Br)cc2)o1`, for which the growth with NCI-H23 lung is 95.8%; in the test on NCI-H226 lung it was 121%; with NCI-H322M lung, 88.8%; with HOP-62 NSCLC, 106%; with NCI-H460 lung, 82.2%; in the test with HOP-92 NSCLC it was 92.6%. Moreover, the growth is 93.9% with NCI-H522 lung; 90.2% with 786-0 renal; 91.2% with COLO 205 colon; 84.8% in the test with DU-145 prostate; 57.3% in the test with K-562 leukemia; 67.4% in the test with MALME-3M melanoma. The growth with MDA-MB-231 breast is 76.2%; with RXF 393 renal it was 87%; in the test with SF-268 CNS it was 96.8%; with SF-295 CNS it was 102%; in the test with SF-539 CNS, 110%; in the test on UACC-257 melanoma it was 97%. The growth in the test on M14 melanoma was 91.9%.

For the compound `O=C(Cn1ccc(=O)[nH]c1=O)c1ccc([N+](=O)[O-])o1`, the growth in the test with NCI-H23 lung is 108%; in the test on NCI-H226 lung, 103%; in the test with NCI-H322M lung, 120%; in the test with HOP-62 NSCLC it was 118%; with HOP-92 NSCLC it was 136%; in the test on NCI-H522 lung, -91.7% (active). Further, the growth was 109% in the test with A549/ATCC NSCLC; 108% with 786-0 renal; 71.5% in the test on COLO 205 colon; 92.3% in the test with DU-145 prostate; 83.6% with K-562 leukemia; 57.8% in the test with MALME-3M melanoma. Further, the growth is 111% in the test with MDA-MB-231 breast; 118% with RXF 393 renal; 105% in the test with SF-268 CNS; 92.7% in the test with SF-295 CNS; 106% in the test with SF-539 CNS; 81.5% with UACC-257 melanoma. Besides, the growth in the test on M14 melanoma was 91.4%.

Regarding `CCCCn1c(=O)[nH]c2c(c1=O)C(c1ccc(Cl)cc1)c1c([nH]c(=O)n(CCCC)c1=O)N2`, the growth in the test with NCI-H23 lung was 90%; with NCI-H226 lung, 96.3%; with NCI-H322M lung, 91.6%; with HOP-62 NSCLC, 90.4%; in the test on NCI-H460 lung it was 106%; with HOP-92 NSCLC it was 90.4%. Further, the growth was 83.3% in the test with NCI-H522 lung; 93.4% in the test on 786-0 renal; 105% with COLO 205 colon; 105% in the test with DU-145 prostate; 105% in the test with K-562 leukemia; 89.8% in the test on MALME-3M melanoma. The growth in the test on MDA-MB-231 breast was 106%; with RXF 393 renal, 109%; in the test on SF-268 CNS it was 99%; in the test with SF-295 CNS, 89.8%; in the test on SF-539 CNS, 101%; with UACC-257 melanoma, 96.8%. Moreover, in the test on M14 melanoma, the growth was 96.6%.

Consider `COc1ccc(-c2[nH]ncc2/C=C/c2cc(C(F)(F)F)[nH]c(=O)n2)cc1`, for which the growth was 99.4% in the test with NCI-H23 lung; 96.9% in the test with NCI-H226 lung; 98.1% with NCI-H322M lung; 96% with HOP-62 NSCLC; 110% in the test on NCI-H460 lung; 59.3% in the test with HOP-92 NSCLC. For the same compound, the growth in the test with NCI-H522 lung was 75.7%; with 786-0 renal it was 89.8%; with COLO 205 colon, 113%; in the test with DU-145 prostate, 108%; in the test with K-562 leukemia, 86.7%; with MALME-3M melanoma, 76.1%. The growth with MDA-MB-231 breast is 103%; in the test with RXF 393 renal, 125%; in the test on SF-268 CNS, 97.5%; with SF-295 CNS it was 94.7%; in the test on SF-539 CNS it was 86.7%; with UACC-257 melanoma, 98.3%. Besides, the growth with M14 melanoma is 98.7%.
